Source: PubChem
The list is not random: actives were taken first. Their share in the collection is about 8.9%.
SW480 rerep: induces DNA re-replication in SW480 colon adenocarcinoma cells | AID 624297 | SW480 DNA re-replication, Hoechst DNA content imaging, 48 h | 340,000 tested, 1.8% active | Potency, µM (series often up to 46.1 µM), inactives show at the top dose re-replication activation, most hits filed as activators; further: potency means the concentration at half of the fitted maximal effect; % of control where 0% means no effect; nearly all actives have a fitted effect of over 55% in size
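Treated cells incubate 48 hr (37 C, 5% CO2), are stained 40 min with Hoechst, and nuclear fluorescence is enumerated; a rise in nuclei with high DNA signal marks re-replication.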
KB-V1 MDR tox: KB-V1 MDR subline cytotoxicity. 400,000 tested, 3.4% active. Potency, µM (highest dose often 46.1 µM), actives largely listed as cytotoxic. KB-V1 MDR cells viability, CellTiter-Glo, 72 h. AID 1347076; further: potency means the concentration at half of the fitted maximal effect; on the % scale 0 is the no-effect control and ±100 the full control effect; nearly all actives have a fitted effect of over 60% in size
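Cytotoxicity toward P-gp-expressing KB-V1 cells was determined as loss of CellTiter-Glo luminescence after 72 h at 37 degrees C. Compounds were tested in quantitative HTS format across a concentration range, with curves fitted to normalized data.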
MCF10A rerep: induces DNA re-replication in MCF 10a normal breast cells | MCF 10A DNA re-replication, Hoechst nuclear intensity, 48 h | Potency, µM (top dose mostly 46.1 µM), for inactives: top-dose activity, positive = re-replication, usual class: activators | 350,000 tested, 2.9% active | AID 624296; further: potency means the concentration at half of the fitted maximal effect; % of control where 0% means no effect; nearly all actives have a fitted effect of over 50% in size
DRD3 agonist: agonists of human D3 dopamine receptor; D3R DiscoveRx beta-arrestin cells, luminescence, 90 min; AID 652048; max activation, %; 410,000 tested, 0.58% active; in the data active means max activation above about 30%; further: 0% is about no effect
Target sequence (P35462 whole entry, looked up): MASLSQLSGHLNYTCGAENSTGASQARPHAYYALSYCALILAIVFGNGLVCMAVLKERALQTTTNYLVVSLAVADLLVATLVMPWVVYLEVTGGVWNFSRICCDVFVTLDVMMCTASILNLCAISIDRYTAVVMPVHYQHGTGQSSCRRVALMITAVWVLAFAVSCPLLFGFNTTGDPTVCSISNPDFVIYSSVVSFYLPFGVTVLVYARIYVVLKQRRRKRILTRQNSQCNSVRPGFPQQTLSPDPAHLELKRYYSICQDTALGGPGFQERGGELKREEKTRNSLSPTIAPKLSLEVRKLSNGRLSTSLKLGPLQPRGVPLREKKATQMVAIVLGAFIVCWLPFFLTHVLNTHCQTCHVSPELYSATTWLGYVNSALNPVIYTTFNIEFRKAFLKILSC
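Agonist-mode cell screen: cells plated at 1500/well and incubated overnight at 37 °C, then exposed to library compounds for 90 min at 37 °C. Detection reagent was added for 30–60 min at room temperature, and luminescence was read.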
DRD3 antagonist: D3 dopamine receptor (human) antagonism; D3R cells, DiscoveRx beta-arrestin luminescence, antagonist mode; stronger effect = lower value; max response, negative = inhibition, %; 360,000 tested, 2.5% active; in the data active means max response below about -50%; inconclusive means no clear call, values can overlap the other calls; further: on the % scale 0 is the no-effect control and ±100 the full control effect
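Cells expressing the human receptor were seeded at 1500 cells/well, incubated overnight at 37 degrees C in 5% CO2, then exposed to library compounds with dopamine controls for 90 minutes at 37 degrees C before luminescent detection.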
KB-3-1 cytotox: kills parental KB-3-1 adenocarcinoma cells; Potency, µM (doses to about 46.1 µM), hits mostly cytotoxic; KB-3-1 viability, CellTiter-Glo ATP luminescence, 72 h; 400,000 tested, 1.4% active; further: potency means the concentration at half of the fitted maximal effect; on the % scale 0 is the no-effect control and ±100 the full control effect; nearly all actives have a fitted effect of over 60% in size
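Viability of parental KB-3-1 cells, measured by CellTiter-Glo luminescence, followed a 72 h incubation at 37 °C with pinned compounds in phenol-red-free DMEM containing 10% FBS.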
Numbers without * were called inactive. Unless noted, the call rests on the fitted dose curve; in most records, active means well fitted curve in the direction sought with a large enough effect; inconclusive means small, poorly fitted or top-dose-only effect, or another doubt; inactive means no such curve, though single readings can be large; an effect the other way counts as inactive or inconclusive.

COc1ccc(CNC(=O)c2cc(-c3ccccc3OC)on2)cc1 was read as SW480 rerep -10.7%, KB-V1 MDR tox inactive, MCF10A rerep -3.4%, DRD3 agonist -29.1, DRD3 antagonist -62.7* and KB-3-1 cytotox inactive.
CC(C)OCCCNc1ncnc2c1cnn2-c1ccccc1 was read as SW480 rerep 5.2%, KB-V1 MDR tox 14.6µM*, MCF10A rerep 22.3%, DRD3 agonist 1.0, DRD3 antagonist 12.9 and KB-3-1 cytotox inactive.
Screening CCOC(=O)c1ccc(CN(Cc2ccc(F)cc2)S(=O)(=O)c2ccc(F)c(C(=O)Nc3c(C)cccc3C)c2)cc1 returned DRD3 agonist 7.2.
Cc1ccccc1-n1c(SCC(=O)N/N=C/c2c(C)nn(-c3ccccc3)c2C)nc2ccccc2c1=O was read as SW480 rerep -26.1%, KB-V1 MDR tox 5.8µM*, MCF10A rerep inconclusive, DRD3 agonist -22.8, DRD3 antagonist -8.7 and KB-3-1 cytotox inactive.
`CCOC(=O)c1ccc(NS(=O)(=O)c2ccc(Br)s2)cc1` gave KB-V1 MDR tox inactive, DRD3 agonist 4.9 and KB-3-1 cytotox inactive.
For OB(O)c1ccc(Br)cc1 the results were KB-V1 MDR tox inactive and KB-3-1 cytotox inactive.
CC(C)CNC(=O)c1coc(=O)c(Br)c1 was read as SW480 rerep inconclusive, KB-V1 MDR tox inconclusive, MCF10A rerep 20.6µM*, DRD3 agonist -6.4, DRD3 antagonist inconclusive and KB-3-1 cytotox 6.31µM*.
For COc1ccc(NC(=O)Nc2cccs2)cc1Cl the results were SW480 rerep 4.6%, KB-V1 MDR tox inactive, MCF10A rerep 18.5%, DRD3 agonist -1.1, DRD3 antagonist -62.7* and KB-3-1 cytotox inactive.
`Cc1ccc(C(=O)CC(SCC(=O)O)c2ccc([N+](=O)[O-])cc2)cc1` (centres undefined) gave SW480 rerep inconclusive, KB-V1 MDR tox inactive, MCF10A rerep 18.4µM*, DRD3 agonist 3.1, DRD3 antagonist -24.8 and KB-3-1 cytotox inactive.
Screening O=C1C=CC(=Nc2ccc3c(c2)C(=O)c2ccccc2-3)O1 returned SW480 rerep -3.5%, KB-V1 MDR tox inactive, MCF10A rerep 6.7%, DRD3 agonist -3.7, DRD3 antagonist -14.5 and KB-3-1 cytotox inactive.
For CCSc1nc(N2CCOCC2)c2c(c1C#N)CC(C)(C)N(C)C2 the results were SW480 rerep -8.9%, KB-V1 MDR tox inactive, MCF10A rerep 6.7%, DRD3 agonist -6.3, DRD3 antagonist -11.2 and KB-3-1 cytotox inactive.
CC(C)c1cc(C(=O)OCC(=O)NC(=O)NCc2ccco2)c(O)c(C(C)C)c1 was read as SW480 rerep 8.3%, KB-V1 MDR tox inconclusive, MCF10A rerep 16.4µM*, DRD3 agonist 17.4, DRD3 antagonist -3.0 and KB-3-1 cytotox inconclusive.
For CC(=O)NC(CSC(CC(=O)c1ccco1)c1ccc(C)cc1)C(=O)O (centres undefined) the results were SW480 rerep inconclusive, KB-V1 MDR tox inactive, MCF10A rerep 20.6µM*, DRD3 agonist -5.9, DRD3 antagonist inconclusive and KB-3-1 cytotox inactive.
`COc1ccc(S(=O)(=O)n2nc(OCc3cccs3)cc2N)cc1` gave SW480 rerep -14.0%, KB-V1 MDR tox 20.6µM*, MCF10A rerep 12.1%, DRD3 agonist 20.6, DRD3 antagonist 12.9 and KB-3-1 cytotox inactive.
For Cc1ccc(-c2nc(C(=O)NCc3ccccc3Cl)c3n2CCCCC3)cc1 the results were KB-V1 MDR tox inconclusive, DRD3 agonist -2.6 and KB-3-1 cytotox inactive.
N#C/C(=N\Nc1ccc(Cl)cc1)C(=O)c1ccsc1 was read as SW480 rerep inconclusive, KB-V1 MDR tox inconclusive, MCF10A rerep inconclusive, DRD3 agonist 12.7, DRD3 antagonist -10.3 and KB-3-1 cytotox inconclusive.
COC(=O)C1=C(C)NC(COC(N)=O)=C(C(=O)OC(C)C)C1c1cccc(Cl)c1Cl (centres undefined) was read as DRD3 agonist 1.8.
